Test results reported in PubChem BioAssay AID1117319 (Southern Research Institute, 2015).
Several values for one entry are separate records, joined by “and”; a condition that tells them apart may be missing. Identical values can stand only once. Out of some 260,000 compounds screened, about 1,500 (0.58%) were called active. Another 5% or so got no clear call; they are omitted. The list is a sample of the results. Measured potencies and affinities stand elsewhere. Unmarked numbers belong to inactive results.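 How the source made its calls: active means inhibition above a set limit at one or more doses, reproduced on every date tested; inconclusive means results disagree between test dates, or hit never tested in dose response; inactive means the rest.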

Target: Virion infectivity factor (Human immunodeficiency virus type 1 group M subtype B (isolate BH10)) + Virion infectivity factor (Human immunodeficiency virus type 1 group M subtype B (isolate BRU/LAI)) + Virion infectivity factor (Human immunodeficiency virus type 1 group M subtype B (isolate PCV12)) + Virion infectivity factor (Human immunodeficiency virus type 1 group M subtype B (isolate HXB2)) + DNA dC->dU-editing enzyme APOBEC-3G (Homo sapiens) (UniProt P69720+P69721+P69722+P69723+Q9HC16)
Experiment: inhibitors of Vif binding to APOBEC3G peptide, primary screen, biochemical, TR-FRET, GST-Vif 1-94, biotin-A3G peptide, dose response retest (AID 1117319);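 further: Vif residues 1-94 fused to GST binding biotinylated APOBEC3G peptide 110-148; 0% = full assay without inhibitor and 100% = GST in place of GST-Vif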
Settings: stronger effect = higher value

SMILES | inhibition
N#Cc1cccnc1Nc1ccc(Cl)cc1 | 8.98%
CN(C(=O)COC(=O)c1ccc(Cl)cc1N)C1CCS(=O)(=O)C1 (centres undefined) | -4.2%
OCCC1CN(Cc2ccccc2-c2ccco2)CCN1Cc1ccccc1 (centres undefined) | 15.2%
N#CC1=C2SCN(Cc3ccco3)CN2C(=O)CC1c1cccc2ccccc12 (centres undefined) | 16%
COc1cc(C2CC(=O)N3CN(Cc4ccco4)CSC3=C2C#N)ccc1OCc1ccccc1 (centres undefined) | 24.2%
O=C(CN(Cc1ccc(F)cc1)C(=O)CNS(=O)(=O)c1ccccc1)NCC1CCCO1 (centres undefined) | 2.58%
O=C(OCCN1C(=O)c2ccccc2C1=O)c1cc(S(=O)(=O)N2CCOCC2)ccc1F | -0.69%
CC1=C(C(=O)OC2CCCCC2)C(c2ccccc2Br)NC(=O)N1 (centres undefined) | -6.38%
CNc1cccc2c1C(=O)c1ccccc1C2=O | 7.57%
CNC(=S)Nc1ccccc1-c1ccccc1 | -7.68%
CCCCOc1ccc(C(=O)NN2C(=O)NC3(CCCCC3)C2=O)cc1OC | 2.72%
CC[C@@H](C(=O)n1nc(C)cc1C)[C@H](NS(=O)(=O)c1ccc(C)cc1)c1ccccc1 | -0.92%
CCNC(=O)CSc1nnc(-c2cccc(S(=O)(=O)N3CCOCC3)c2)o1 | 4.88%
O=C(c1cc(COc2ccc(F)cc2Cl)on1)N1CCCC(c2ccccc2)C1 (centres undefined) | 2.73%
Cn1c(=O)[nH]c(=O)c2c1nc(N1CCOCC1)n2CCSc1nc2ccccc2[nH]1 | 2.63%
CC1(C)Cc2nc3sc4c(SCC(=O)NCc5ccccc5)ncnc4c3cc2CO1 | -70.1% and -107%
CC1(C)Cc2nc3sc4c(=O)n(CC(=O)NCc5ccco5)cnc4c3cc2CO1 | 2.08%
CC1(C)NC(=O)N(CNc2cc(Cl)ccc2Cl)C1=O | 20.3%
CCCn1c(SCC(=O)NC)nnc1C(C)C | 6.34%
N#Cc1cccc(NC(=O)Cc2ccsc2)c1 | 5.18%
N#CC1CN(C(c2ccccc2)c2ccccc2)C1 | -4.6%
CCOc1ccc(NC(c2ccccc2)P(=O)(OC)OC)cc1 (centres undefined) | 5.04%
CCOc1ccc(N(CC(=O)NC(C)CC)S(=O)(=O)c2c(C)noc2C)cc1 (centres undefined) | -0.89%
CCOc1ccc(N(CC(=O)OC)S(=O)(=O)c2c(C)noc2C)cc1 | -1.15%

SMILES | inhibition
COC(=O)C1CCN(C(=O)Nc2ccccc2)CC1 | 0.21%
COc1cccc(-c2cc3nc4c(c(N5CCC6(CC5)OCCO6)n3n2)CCCC4)c1 | -6.69%
COc1cccc(-c2cc(C(F)(F)F)n3nc(N)nc3n2)c1 | 32.2%
COc1ccc(N2CCN(CCNC(=O)Nc3ccc(C)c(Cl)c3)CC2)cc1 | 0.91%
CCCN(CC(=O)Nc1cccc(S(N)(=O)=O)c1)CC(=O)Nc1ccc(F)c(F)c1F | 9.36%
CN(Cc1cnc2nc(N)nc(N)c2n1)c1ccc(C(=O)NC(CCC(=O)O)C(=O)O)c2ccccc12 (centres undefined) | 4.59%
CN(Cc1cnc2nc(N)nc(N)c2n1)c1ccc(C(=O)NC(CCC(=O)O)C(=O)O)cc1C(F)(F)F (centres undefined) | 4.16%
OCCNC(=S)Nc1ccc(Cl)c(Cl)c1 | 1.22%
COc1ccc(C2CC(=O)N3CN(c4ccc(C)c(Cl)c4)CSC3=C2C#N)cc1OC (centres undefined) | 13%
COc1ccc(OC)c(C2CC(=O)N3CN(c4ccc(C)c(Cl)c4)CSC3=C2C#N)c1 (centres undefined) | 6.54%
C=CC1=CCN(S(=O)C(C)(C)C)[C@@H]1CCO (some centres undefined) | -5.14%
O=C(NNS(=O)(=O)c1ccccc1)c1ccc(O)cc1 | 12.2%
C=CCN(C(=O)c1ccccn1)C(C(=O)NCc1ccccc1)c1ccccc1F (centres undefined) | 6.79%
Cc1nc2sc(C(c3cccs3)N3CCC(C(N)=O)CC3)c(O)n2n1 (centres undefined) | 4.3%
CCOC(=O)C1CCN(C(c2ccc(OC)c(OC)c2)c2sc3nc(C)nn3c2O)CC1 (centres undefined) | -0.48%
COc1ccccc1/C=C/C=N/NC(=O)c1ccco1 | -2.59%
COC(=O)c1cc(CSc2nc3ccccc3[nH]2)oc1C | -2.28%
CCN(C(=O)CCS(=O)(=O)c1ccc(Br)cc1)c1ccc2c(c1)OCO2 | 27.3%
CCCN(CCC)C(=O)c1ccc2c(c1)OCO2 | 14.8%
COc1ccc(S(=O)(=O)NCC(=O)NCc2cc(=O)n(C)c(=O)n2C)cc1 | -1.92%
O=c1[nH]c2ccccc2n2c(-c3ccncc3)nnc12 | 4.55%
O=c1[nH]c2ccccc2n2c(C(F)(F)F)nnc12 | -5.29%
Cc1sc(N(C(=O)CCc2ccccc2)c2ccc(C(=O)O)cc2)nc1-c1ccccc1 | -5.7%
COc1ccc(C(=O)NCCS(=O)(=O)NC2CCCC2)cc1 | -8.13%

SMILES | inhibition
CCOC(=O)c1c(C)[nH]c(C(=O)Cn2c(=O)oc3ccccc32)c1C | -6.81%
CC(=O)Cn1c(=O)oc2ccccc21 | 0.93%
Cc1ccccc1CS(=O)(=O)Cc1ccc(C(=O)NCCCN2CC(C)CC(C)C2)o1 (centres undefined) | 28%
Cc1ccc(S(=O)(=O)NCCSCc2ccco2)cc1 | -0.39%
COc1ccc(S(=O)(=O)NCCSCc2ccco2)cc1 | 24%
O=C1NC[C@@H](Cc2cccc3ccccc23)N(CC2CCCCC2)C1=O | 5.43%
COc1ccc(/C=C2\C(=O)NCC(=O)N2Cc2ccccc2)cc1 | -2.05%
CC1=C/C(=N\OS(=O)(=O)c2ccccc2)C(C)=CC1=O | 19.9%
CC1=CC(=O)C=C(C)C1=NOS(=O)(=O)c1ccccc1 | 9.66%
Cc1cccc(NS(=O)(=O)c2nnc(NC(=O)CC(C)C)s2)c1 | -2.78%
C=CCn1c(C)cc(-c2csc(NCC)n2)c1C | 32.5%
CCCn1c(C)cc(-c2csc(N)n2)c1C | 11.8%
COc1ccc(N2C3=C(CC4=C2CC(C)(C)CC4=O)C(=O)CC(C)(C)C3)cc1 | 24.6% and 5.22%
COc1ccc(-n2ccc(=O)c3c2CCCC3=O)cc1 | 9%
Nc1cc(=O)[nH]c(SCc2ccc(Cl)cc2Cl)n1 | -1%
CCN(CC(=O)Nc1ccccc1C(F)(F)F)C(=O)Cn1c(=O)cnc2ccccc21 | -3.46%
O=c1[nH]c2sc3c(c2c2nncn12)CCCC3 | 24.3%
Cc1nc2sc3c(c2c(=O)o1)CCC3 | 11.5%
Cc1cccnc1NC(=O)c1ccc(S(=O)(=O)N2CCCCCC2)cc1 | -2.42%
Cc1ccc(CN2CCC[C@]3(N[C@H](c4ccc(C(F)(F)F)cc4)[C@@H]4C(=O)N(Cc5ccccc5)C(=O)[C@@H]43)C2=O)cc1 | 5.48%
CCn1c2ccccc2c2nc3cc(S(=O)(=O)N4CCOCC4)ccc3nc21 | 2.64%
Nc1nc2cc(S(=O)(=O)N3CCOCC3)ccc2o1 | -2.39%
O=C(OCn1nnc2ccccc2c1=O)c1cccnc1Cl | 0.6%
COc1nc(NCCC2=CCCCC2)nc(OC)n1 | -1.44%

SMILES | inhibition
CCOC(=O)N1CCN(C(=O)c2cc(C)no2)CC1 | -3.25%
CC(=O)N/C(=C\c1ccccc1)C(=O)OCC(=O)N(CC(C)C)c1c(N)n(Cc2ccccc2)c(=O)[nH]c1=O | 4.02%
Cc1csc(NC(=O)CSc2nncn2C)n1 | 7.24%
CC(C)CC(=O)Nc1ncc([N+](=O)[O-])s1 | 8.92%
O=C(COC(=O)c1cccc([N+](=O)[O-])c1)Nc1ncc(Br)s1 | 1.23%
COc1ccc(C(=O)OCC(=O)Nc2ncc([N+](=O)[O-])s2)cc1OC | 5.33%
C=CCn1c(SCC(=O)NCc2ccc3c(c2)OCO3)nc2scc(-c3ccccc3)c2c1=O | -40.6%
Cc1ccsc1C(=O)Nc1nc2ccccc2[nH]1 | -12.8%
COc1ccc(NC(=O)C2(c3ccc(NC(=O)c4ccc(OC)c(OC)c4)cc3)CCCC2)cc1 | 0.05%
O=C(Nc1ccc(Br)cn1)C1CCCN1S(=O)(=O)c1ccccc1 (centres undefined) | 4.08%
CC1=CCC2C(=O)N(c3nc4ccccc4n3C)C(=O)C2C1 (centres undefined) | 24.7%
Cc1cccc(N2C(=O)CC(N(O)c3ccccc3)C2=O)c1 (centres undefined) | 3.45%
O=C(/C=C/c1cccs1)N1CCN(c2ccc(F)cc2)CC1 | 3.81%
O=C(/C=C/c1cccs1)N1CCN(c2ccccc2)CC1 | -0.91%
COC(=O)CC1C(=O)NCCN1C(=S)NC(=O)c1ccccc1[N+](=O)[O-] (centres undefined) | 13.4%
COc1ccc2c(c1)c(=O)oc1cc(OCC(=O)NC3CC3)ccc12 | -2.02%
COc1ccc2c(c1)c(=O)oc1cc(OCC(=O)N3CCCC(C)C3)ccc12 (centres undefined) | -1.48%
CCCOC(=O)c1ccc(NC(=O)c2ccccc2[N+](=O)[O-])cc1 | -4.31%
CCN(CC)S(=O)(=O)c1ccc(C(=O)OC2CCCCC2CN(C)C)cc1 (centres undefined) | -1.05%
COc1ccc(CCNS(=O)(=O)CCNC(=O)c2ccccc2)cc1 | -6.03%
CC(/C=C/c1ccc(Cl)o1)=C\C(=O)O | 27.4%
CC(/C=C/c1ccc(C)o1)=C\C(=O)O | 2.74%
